The results in this text go back to the supplement of paper PMC4206467.

The structures appear in SMILES notation.

This assay relates to Perkinsus marinus PRA240. Description: ATP content (proliferation) relative to DMSO control; higher = more parasite growth (less inhibition). The following applies: 20 µM; 4 days. How it is done: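 Perkinsus marinus PRA240 trophozoites (2-5x10^6 cells/ml, 100 µl, 96-well) were exposed once to MMV Malaria Box compounds at 20 µM (0.1% DMSO) in triplicate. ATP content (ATPlite bioluminescence) was read at day 4 post-exposure and normalised to DMSO + cells control wells (100% activity). Compounds were identified by joining plate and well to the Malaria Box list.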
In turn, `O=C(Nc1ccc(CN2CCOCC2)cc1)c1ccc(-c2ccc(Br)cc2)o1` showed an ATP content of 89.4%.

With `CC(Oc1ccc(NC(=O)c2cccs2)cc1)C(=O)c1ccc(Cl)cc1` (configuration not stated), the ATP content worked out at 55.4%.

Molecule `O=C(Nc1ccc(N2CCN(Cc3ccccc3)CC2)cc1)c1cccs1` yielded an ATP content of 86.8%.

As to `C=C(C)CCC(C)N1CCC(N2CCC(C(=O)NCCc3ccccc3)CC2)CC1` (configuration not stated), the ATP content stood at 90%.

`COc1ccc2nc(C)cc(Nc3ccccc3O)c2c1` displayed an ATP content of 163%.

On to `COCCN(C(=O)Cc1cccs1)C(C(=O)NCc1ccc(OC)cc1)c1ccc(C(C)C)cc1` (configuration not stated), for which the ATP content was 37.2%.

Turning to `Cc1ccc(C(=O)c2oc3ccc4c(C)cc(=O)oc4c3c2C)cc1`, the ATP content was 123%.

In turn, `CC(C)CNC(=O)c1c(N)n(CCc2ccccc2F)c2nc3ccccc3nc12` displayed an ATP content of 90.4%.

`CCN(CC)CCCNc1nc(-c2ccc(Cl)cc2)nc2ccccc12` registered an ATP content of 99.6%.

Turning to `CCCCCCc1cc2cc(-c3csc(C=Cc4ccccc4)n3)c(=O)oc2cc1O`, the ATP content was 137%.

Take `COc1nc(Nc2ccc(C(C)C)cc2)nc(OC)n1`: the ATP content was determined as 125%.

With `COc1cc(C(=O)Nc2ccc(-c3nc4ccccc4[nH]3)cc2)cc(OC)c1OC`, the ATP content turned out to be 124%.

Molecule `Cc1ccc(NC(=O)Nc2cccc(Cl)c2)cc1F` yielded an ATP content of 85%.

`CCOC(=O)C1=C(C)N=c2sc(=Cc3ccccc3O)c(=O)n2C1c1ccc(OC)c2ccccc12` (configuration not stated) gave an ATP content of 196%.

In turn, `COc1cc2c(cc1OC)C1=NNC(=O)C1=NC(C)(C)C2` returned an ATP content of 42.2%.

`COc1ccc(C(=O)NC(c2ccc(Cl)cc2Cl)c2cc(Cl)c3cccnc3c2O)cc1` (configuration not stated) displayed an ATP content of 96.4%.

The molecule `CN1c2ccccc2N(C)C1c1ccc2c(c1)OCO2` came in with an ATP content of 87.3%.

On to `CCN(CC)CCCNc1ccnc2cc3ccccc3cc12`, for which the ATP content came to 139%.

With `O=C(Nc1ccc(N2CCCCC2)c(Cl)c1)c1ccc(Br)o1`, the ATP content was 33.7%.

`COc1ccc(C2C(C(=O)Nc3cccc(OC)c3)c3ccccc3C(=O)N2C2CCCCC2)cc1` (configuration not stated) yielded an ATP content of 94.3%.

`COc1ccc(OC)c(C2C3=C(CC(C)(C)CC3=O)N(c3ccc(Cl)c(Cl)c3)C3=C2C(=O)CC(C)(C)C3)c1` came in with an ATP content of 161%.

Turning to `OC1CCCCC1C1(NC(=S)Nc2ccccc2)CCCCC1` (configuration not stated), the ATP content was 127%.

`CCOc1ccc(Nc2ccnc3cc(Cl)ccc23)cc1` yielded an ATP content of 55.2%.

`CCOc1cc(Cl)c(C(C)NC(=O)c2ccccc2)cc1OCC` (configuration not stated) registered an ATP content of 91.1%.

For `CC(C)(C)c1ccc2c(c1)CN(Cc1ccc(Cl)cc1)CO2`, the ATP content stood at 107%.

Regarding `COc1ccc(-c2cc(=O)oc3c4c(ccc23)OCN(Cc2ccc(F)cc2)C4)cc1`, the ATP content turned out to be 130%.

`CCN1CCN(c2cc(C)c3cc(NC(=O)c4ccc(OC)c(OC)c4)ccc3n2)CC1` showed an ATP content of 91.6%.

`O=C(Nc1ccc(Br)cc1)Nc1cccc(Cl)c1` returned an ATP content of 142%.

`OC(CNCc1ccccc1)Cn1c2ccccc2c2ccccc21` (configuration not stated) registered an ATP content of 105%.

Consider `CCCCN(CCCC)S(=O)(=O)c1ccc(NC(=O)c2ccco2)cc1`, for which the ATP content turned out to be 43.3%.

As for `COc1ccc(CCNC(=O)c2cc(S(=O)(=O)N3CC(C)CC(C)C3)ccc2Sc2ccc(F)cc2)cc1OC` (configuration not stated), the ATP content came out at 160%.

`CN1CCN(c2nc(Nc3ccc(O)cc3)nc3ccccc23)CC1` returned an ATP content of 114%.

On to `c1ccc2c(NCCc3c[nH]c4ccccc34)c3ccccc3nc2c1`, for which the ATP content was 179%.

As to `Cn1c(=O)n(C)c2cc(CNCCNc3ccnc4cc(Cl)ccc34)ccc21`, the ATP content turned out to be 132%.

`COc1ccc(CN2CCCC(C(=O)c3ccc(C(F)(F)F)cc3)C2)c(O)c1` (configuration not stated) came in with an ATP content of 117%.

With `Cc1ccc(S(=O)(=O)c2c(COC(=O)c3cccc(C)c3)c(-c3ccccc3)nn2C)cc1`, the ATP content was 162%.

In the case of `COc1ccc(C=C2SC(Nc3ccccc3)=NC2=O)cc1`, the ATP content came to 61.4%.
